# In ChEMBL document CHEMBL2218924, “A broad activity screen in support of a chemogenomic map for kinase signalling research and drug discovery” (Biochem J, 2013):
# What was measured:
# [1] = target: T1, Ephrin type-A receptor 3 (Homo sapiens) (UniProt P29320); conditions: at 10 µM
# T1 sequence (whole entry): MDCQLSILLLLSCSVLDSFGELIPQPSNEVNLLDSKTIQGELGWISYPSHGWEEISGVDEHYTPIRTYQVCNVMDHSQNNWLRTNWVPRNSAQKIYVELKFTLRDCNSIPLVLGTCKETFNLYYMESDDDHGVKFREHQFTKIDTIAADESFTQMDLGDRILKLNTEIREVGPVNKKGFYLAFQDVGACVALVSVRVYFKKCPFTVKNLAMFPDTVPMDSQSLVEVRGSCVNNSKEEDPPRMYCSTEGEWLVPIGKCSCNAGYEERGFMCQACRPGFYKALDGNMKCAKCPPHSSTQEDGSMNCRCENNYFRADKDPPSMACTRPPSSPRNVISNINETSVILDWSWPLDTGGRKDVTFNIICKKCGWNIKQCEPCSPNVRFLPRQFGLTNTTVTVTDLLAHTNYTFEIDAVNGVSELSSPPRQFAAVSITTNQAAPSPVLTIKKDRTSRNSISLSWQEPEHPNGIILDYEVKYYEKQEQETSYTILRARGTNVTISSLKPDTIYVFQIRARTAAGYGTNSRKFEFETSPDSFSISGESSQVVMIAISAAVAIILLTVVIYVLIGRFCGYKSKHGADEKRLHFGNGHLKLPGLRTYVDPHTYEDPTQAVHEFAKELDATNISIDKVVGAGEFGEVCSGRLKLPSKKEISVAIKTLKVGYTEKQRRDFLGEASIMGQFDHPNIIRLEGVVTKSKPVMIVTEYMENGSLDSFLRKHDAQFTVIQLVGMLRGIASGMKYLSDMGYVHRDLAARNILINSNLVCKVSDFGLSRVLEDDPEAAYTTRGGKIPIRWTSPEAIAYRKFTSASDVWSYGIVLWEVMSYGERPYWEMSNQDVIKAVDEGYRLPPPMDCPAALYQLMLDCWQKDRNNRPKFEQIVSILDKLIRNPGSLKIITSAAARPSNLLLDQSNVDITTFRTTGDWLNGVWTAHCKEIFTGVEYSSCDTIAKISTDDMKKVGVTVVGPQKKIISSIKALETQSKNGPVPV
# [2] = target: Ephrin type-A receptor 4 (Homo sapiens) (UniProt P54764); conditions: at 1 µM
# [3] = target: Ephrin type-A receptor 4 (Homo sapiens) (UniProt P54764); conditions: at 10 µM
# [4] = target: Ephrin type-A receptor 5 (Homo sapiens) (UniProt P54756); conditions: at 1 µM
# [5] = target: Ephrin type-A receptor 5 (Homo sapiens) (UniProt P54756); conditions: at 10 µM
# [6] = target: Ephrin type-A receptor 7 (Homo sapiens) (UniProt Q15375); conditions: at 1 µM
# [7] = target: Ephrin type-A receptor 7 (Homo sapiens) (UniProt Q15375); conditions: at 10 µM
# [8] = target: T2, Ephrin type-A receptor 8 (Homo sapiens) (UniProt P29322); conditions: at 1 µM
# T2 sequence (whole entry): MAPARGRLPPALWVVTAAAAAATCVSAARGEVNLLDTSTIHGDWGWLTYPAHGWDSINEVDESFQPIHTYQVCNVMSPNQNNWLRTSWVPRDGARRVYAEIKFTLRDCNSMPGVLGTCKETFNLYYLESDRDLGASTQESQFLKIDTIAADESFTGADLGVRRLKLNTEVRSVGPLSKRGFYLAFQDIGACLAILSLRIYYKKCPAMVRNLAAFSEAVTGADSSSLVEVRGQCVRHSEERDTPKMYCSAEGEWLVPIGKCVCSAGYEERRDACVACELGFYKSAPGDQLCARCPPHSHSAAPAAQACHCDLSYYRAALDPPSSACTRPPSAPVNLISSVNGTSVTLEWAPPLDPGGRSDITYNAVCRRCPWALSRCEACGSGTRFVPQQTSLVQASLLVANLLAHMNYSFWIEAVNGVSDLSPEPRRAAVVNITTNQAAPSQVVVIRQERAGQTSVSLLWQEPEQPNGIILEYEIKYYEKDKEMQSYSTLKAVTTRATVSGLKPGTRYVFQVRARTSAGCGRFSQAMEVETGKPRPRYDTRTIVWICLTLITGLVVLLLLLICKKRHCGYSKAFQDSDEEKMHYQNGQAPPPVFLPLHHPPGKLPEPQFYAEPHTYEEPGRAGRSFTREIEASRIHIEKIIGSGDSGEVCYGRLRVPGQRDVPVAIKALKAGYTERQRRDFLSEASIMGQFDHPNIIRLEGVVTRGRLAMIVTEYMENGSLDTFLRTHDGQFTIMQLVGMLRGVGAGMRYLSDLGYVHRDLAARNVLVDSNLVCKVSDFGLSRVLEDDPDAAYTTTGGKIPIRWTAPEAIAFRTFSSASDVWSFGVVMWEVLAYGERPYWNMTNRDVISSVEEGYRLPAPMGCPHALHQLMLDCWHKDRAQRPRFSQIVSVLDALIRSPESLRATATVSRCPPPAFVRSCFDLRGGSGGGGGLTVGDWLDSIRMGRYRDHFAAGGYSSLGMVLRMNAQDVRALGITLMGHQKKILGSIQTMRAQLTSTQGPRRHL
# [9] = target: T2, Ephrin type-A receptor 8 (Homo sapiens); conditions: at 10 µM
# [10] = target: T3, Ephrin type-B receptor 1 (Homo sapiens) (UniProt P54762); conditions: at 1 µM
# T3 sequence (whole entry): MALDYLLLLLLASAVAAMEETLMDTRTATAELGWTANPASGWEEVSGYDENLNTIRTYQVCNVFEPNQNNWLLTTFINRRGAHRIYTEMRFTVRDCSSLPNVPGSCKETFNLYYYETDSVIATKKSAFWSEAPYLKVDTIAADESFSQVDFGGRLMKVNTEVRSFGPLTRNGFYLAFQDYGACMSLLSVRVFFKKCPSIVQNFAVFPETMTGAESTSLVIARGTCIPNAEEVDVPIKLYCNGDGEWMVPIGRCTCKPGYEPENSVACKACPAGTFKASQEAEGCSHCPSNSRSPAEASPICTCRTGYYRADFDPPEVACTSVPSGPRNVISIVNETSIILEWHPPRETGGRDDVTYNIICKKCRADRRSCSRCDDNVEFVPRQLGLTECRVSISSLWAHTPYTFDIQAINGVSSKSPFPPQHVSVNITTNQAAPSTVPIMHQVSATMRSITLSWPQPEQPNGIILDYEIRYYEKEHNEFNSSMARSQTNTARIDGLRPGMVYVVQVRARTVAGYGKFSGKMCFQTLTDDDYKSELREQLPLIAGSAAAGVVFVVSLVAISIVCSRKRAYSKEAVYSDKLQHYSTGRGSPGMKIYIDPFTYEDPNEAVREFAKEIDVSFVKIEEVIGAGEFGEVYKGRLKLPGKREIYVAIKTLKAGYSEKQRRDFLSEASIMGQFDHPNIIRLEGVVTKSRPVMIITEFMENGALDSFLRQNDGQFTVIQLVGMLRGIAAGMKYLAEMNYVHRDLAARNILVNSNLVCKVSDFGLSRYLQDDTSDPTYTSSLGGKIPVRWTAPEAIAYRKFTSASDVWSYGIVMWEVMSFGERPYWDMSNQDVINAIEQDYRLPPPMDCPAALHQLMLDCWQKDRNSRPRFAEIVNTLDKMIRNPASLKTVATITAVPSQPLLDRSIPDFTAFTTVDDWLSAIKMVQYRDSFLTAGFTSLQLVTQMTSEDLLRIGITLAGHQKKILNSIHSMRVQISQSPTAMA
# [11] = target: T3, Ephrin type-B receptor 1 (Homo sapiens); conditions: at 10 µM
# [12] = target: T4, Ephrin type-B receptor 3 (Homo sapiens) (UniProt P54753); conditions: at 10 µM
# T4 sequence (whole entry): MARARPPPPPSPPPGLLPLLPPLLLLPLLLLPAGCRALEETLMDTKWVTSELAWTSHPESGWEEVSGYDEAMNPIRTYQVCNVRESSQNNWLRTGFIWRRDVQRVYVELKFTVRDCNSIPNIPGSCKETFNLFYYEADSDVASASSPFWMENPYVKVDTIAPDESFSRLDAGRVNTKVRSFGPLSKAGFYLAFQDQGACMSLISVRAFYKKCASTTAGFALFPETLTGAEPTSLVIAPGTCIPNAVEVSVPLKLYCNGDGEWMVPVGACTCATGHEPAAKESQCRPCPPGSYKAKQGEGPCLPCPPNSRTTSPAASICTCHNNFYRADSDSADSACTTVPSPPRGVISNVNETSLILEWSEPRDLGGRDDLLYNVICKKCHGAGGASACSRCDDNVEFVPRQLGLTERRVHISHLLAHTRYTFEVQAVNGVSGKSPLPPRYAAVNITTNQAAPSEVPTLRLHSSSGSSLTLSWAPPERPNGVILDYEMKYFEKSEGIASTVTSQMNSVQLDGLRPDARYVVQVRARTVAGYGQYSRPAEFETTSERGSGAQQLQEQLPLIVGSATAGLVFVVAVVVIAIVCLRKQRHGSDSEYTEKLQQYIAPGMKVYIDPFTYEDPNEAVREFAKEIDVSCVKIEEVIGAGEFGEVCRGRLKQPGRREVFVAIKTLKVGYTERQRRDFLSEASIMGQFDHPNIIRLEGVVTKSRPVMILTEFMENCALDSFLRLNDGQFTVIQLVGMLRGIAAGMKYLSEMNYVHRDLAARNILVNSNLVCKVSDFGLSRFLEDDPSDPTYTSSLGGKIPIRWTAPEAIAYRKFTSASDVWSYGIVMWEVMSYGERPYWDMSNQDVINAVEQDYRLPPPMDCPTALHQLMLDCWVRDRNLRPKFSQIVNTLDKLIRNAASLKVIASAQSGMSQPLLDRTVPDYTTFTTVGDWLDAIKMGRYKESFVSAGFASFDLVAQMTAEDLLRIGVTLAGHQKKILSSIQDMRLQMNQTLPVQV
# [13] = target: T5, Ephrin type-B receptor 4 (Homo sapiens) (UniProt P54760); conditions: at 1 µM
# T5 sequence (whole entry): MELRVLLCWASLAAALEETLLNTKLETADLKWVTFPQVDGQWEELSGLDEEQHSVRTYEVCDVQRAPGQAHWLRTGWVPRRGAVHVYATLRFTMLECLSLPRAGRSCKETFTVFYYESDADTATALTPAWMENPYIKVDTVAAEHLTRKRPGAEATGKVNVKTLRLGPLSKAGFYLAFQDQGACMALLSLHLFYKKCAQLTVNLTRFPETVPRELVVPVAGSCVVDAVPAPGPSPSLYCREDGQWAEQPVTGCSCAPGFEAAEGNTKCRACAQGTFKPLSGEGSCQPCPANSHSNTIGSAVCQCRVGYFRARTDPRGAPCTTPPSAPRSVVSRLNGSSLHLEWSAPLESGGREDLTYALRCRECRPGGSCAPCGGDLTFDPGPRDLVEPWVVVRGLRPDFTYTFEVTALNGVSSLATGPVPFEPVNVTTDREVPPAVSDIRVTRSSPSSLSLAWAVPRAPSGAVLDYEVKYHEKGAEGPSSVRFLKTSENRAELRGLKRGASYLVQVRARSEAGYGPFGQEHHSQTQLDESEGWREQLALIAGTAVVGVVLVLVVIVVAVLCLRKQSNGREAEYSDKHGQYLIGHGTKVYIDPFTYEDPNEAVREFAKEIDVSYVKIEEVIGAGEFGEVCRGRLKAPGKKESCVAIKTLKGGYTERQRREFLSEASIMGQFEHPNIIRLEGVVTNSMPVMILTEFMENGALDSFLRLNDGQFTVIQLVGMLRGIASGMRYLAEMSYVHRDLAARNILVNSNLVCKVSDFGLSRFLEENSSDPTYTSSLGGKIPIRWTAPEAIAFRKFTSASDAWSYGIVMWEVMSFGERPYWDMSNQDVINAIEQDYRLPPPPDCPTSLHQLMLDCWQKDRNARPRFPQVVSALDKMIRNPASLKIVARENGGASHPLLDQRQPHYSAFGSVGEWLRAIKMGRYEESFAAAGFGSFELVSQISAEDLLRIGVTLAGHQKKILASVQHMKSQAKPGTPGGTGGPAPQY
# [14] = target: T5, Ephrin type-B receptor 4 (Homo sapiens); conditions: at 10 µM
# [15] = target: Receptor tyrosine-protein kinase erbB-4 (Homo sapiens) (UniProt Q15303); conditions: at 1 µM
# [16] = target: Receptor tyrosine-protein kinase erbB-4 (Homo sapiens) (UniProt Q15303); conditions: at 10 µM
# [17] = target: Focal adhesion kinase 1 (Homo sapiens) (UniProt Q05397); conditions: at 1 µM
# Sequence of Ephrin type-A receptor 4 (Homo sapiens) (P54764 whole entry): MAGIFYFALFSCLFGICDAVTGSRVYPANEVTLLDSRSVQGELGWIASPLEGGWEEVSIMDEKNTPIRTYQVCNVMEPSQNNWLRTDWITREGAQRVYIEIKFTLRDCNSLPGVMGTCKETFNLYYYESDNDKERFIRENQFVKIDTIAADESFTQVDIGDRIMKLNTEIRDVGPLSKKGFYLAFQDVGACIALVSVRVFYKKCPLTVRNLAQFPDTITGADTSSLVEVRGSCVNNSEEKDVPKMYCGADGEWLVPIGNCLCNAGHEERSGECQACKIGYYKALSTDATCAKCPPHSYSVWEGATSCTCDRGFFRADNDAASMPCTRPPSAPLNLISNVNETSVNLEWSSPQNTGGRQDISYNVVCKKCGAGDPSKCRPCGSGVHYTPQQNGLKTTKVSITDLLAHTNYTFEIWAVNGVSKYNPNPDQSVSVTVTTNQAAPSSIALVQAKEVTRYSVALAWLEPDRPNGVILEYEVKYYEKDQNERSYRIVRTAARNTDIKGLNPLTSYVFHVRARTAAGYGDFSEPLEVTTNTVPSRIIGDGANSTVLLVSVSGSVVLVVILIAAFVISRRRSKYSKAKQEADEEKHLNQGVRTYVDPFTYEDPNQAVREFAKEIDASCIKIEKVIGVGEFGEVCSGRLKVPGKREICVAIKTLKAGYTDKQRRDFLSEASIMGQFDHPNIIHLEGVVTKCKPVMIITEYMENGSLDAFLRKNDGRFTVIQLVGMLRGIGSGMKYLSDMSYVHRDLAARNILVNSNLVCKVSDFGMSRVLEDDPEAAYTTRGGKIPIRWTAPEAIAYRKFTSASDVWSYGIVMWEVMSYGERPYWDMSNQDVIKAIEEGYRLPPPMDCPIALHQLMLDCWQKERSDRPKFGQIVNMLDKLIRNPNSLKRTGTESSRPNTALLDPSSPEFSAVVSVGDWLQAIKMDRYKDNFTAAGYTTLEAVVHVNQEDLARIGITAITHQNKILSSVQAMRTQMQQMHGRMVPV
# Sequence of Receptor tyrosine-protein kinase erbB-4 (Homo sapiens) (Q15303 whole entry): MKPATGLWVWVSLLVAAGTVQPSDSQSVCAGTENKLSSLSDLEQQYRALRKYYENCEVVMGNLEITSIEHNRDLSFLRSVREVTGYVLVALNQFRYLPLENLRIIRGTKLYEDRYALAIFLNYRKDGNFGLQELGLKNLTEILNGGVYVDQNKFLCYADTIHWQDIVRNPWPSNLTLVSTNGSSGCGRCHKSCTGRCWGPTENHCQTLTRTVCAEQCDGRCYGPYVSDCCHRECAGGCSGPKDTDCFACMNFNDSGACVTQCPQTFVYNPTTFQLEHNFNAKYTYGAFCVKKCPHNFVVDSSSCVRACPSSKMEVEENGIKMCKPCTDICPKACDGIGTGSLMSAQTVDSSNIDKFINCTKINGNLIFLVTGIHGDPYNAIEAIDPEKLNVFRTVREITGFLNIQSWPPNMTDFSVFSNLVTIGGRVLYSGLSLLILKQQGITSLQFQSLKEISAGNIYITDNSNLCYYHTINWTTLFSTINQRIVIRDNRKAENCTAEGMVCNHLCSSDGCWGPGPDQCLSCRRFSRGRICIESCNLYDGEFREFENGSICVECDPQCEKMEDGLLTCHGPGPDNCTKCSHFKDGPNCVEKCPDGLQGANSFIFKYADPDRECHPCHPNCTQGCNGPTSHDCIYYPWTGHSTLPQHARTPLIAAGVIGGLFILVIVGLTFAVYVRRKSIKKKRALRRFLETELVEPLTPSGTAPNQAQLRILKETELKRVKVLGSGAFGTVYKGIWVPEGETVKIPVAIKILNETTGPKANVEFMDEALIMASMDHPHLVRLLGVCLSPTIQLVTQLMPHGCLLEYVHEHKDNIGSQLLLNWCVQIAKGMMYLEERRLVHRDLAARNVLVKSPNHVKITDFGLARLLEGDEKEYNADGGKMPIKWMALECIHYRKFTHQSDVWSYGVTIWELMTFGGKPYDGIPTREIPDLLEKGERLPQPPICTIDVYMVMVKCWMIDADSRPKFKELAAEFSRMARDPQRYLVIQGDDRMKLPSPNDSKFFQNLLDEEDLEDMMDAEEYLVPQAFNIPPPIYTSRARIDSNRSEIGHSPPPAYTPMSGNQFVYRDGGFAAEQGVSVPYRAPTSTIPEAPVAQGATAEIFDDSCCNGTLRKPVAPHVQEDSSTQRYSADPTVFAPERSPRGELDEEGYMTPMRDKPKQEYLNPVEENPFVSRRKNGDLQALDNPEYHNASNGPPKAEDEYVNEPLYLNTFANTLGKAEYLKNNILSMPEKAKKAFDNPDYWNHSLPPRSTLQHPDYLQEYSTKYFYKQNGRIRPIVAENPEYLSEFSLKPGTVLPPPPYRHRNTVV
# Sequence of Ephrin type-A receptor 5 (Homo sapiens) (P54756 whole entry): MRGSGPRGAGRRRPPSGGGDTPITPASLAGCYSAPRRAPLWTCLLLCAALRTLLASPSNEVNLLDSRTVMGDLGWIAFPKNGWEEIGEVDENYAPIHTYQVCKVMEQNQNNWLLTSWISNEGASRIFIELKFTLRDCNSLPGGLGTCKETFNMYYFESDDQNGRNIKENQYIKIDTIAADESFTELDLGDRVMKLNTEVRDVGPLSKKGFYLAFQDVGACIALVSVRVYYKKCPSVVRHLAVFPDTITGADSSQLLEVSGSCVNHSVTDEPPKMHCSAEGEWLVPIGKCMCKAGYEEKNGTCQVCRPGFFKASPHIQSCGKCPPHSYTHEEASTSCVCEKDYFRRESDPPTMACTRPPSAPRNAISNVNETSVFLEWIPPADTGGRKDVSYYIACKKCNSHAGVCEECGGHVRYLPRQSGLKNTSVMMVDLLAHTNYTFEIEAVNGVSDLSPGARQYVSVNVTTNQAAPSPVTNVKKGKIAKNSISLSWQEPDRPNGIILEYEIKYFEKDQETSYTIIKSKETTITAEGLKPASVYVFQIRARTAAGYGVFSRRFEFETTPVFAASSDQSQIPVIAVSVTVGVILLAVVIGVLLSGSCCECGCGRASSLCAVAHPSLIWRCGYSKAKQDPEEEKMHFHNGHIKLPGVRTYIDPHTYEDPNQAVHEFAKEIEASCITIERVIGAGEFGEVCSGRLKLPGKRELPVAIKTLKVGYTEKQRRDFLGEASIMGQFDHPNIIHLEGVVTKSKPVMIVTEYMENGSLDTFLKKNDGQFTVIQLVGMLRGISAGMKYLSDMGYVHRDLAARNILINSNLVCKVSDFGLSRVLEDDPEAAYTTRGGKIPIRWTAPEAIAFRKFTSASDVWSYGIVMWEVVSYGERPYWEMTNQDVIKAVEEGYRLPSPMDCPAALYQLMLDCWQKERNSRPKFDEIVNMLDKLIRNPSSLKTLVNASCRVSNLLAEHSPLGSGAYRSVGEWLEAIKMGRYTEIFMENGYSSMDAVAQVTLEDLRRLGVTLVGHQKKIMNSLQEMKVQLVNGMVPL
# Sequence of Ephrin type-A receptor 7 (Homo sapiens) (Q15375 28-998 limits assumed): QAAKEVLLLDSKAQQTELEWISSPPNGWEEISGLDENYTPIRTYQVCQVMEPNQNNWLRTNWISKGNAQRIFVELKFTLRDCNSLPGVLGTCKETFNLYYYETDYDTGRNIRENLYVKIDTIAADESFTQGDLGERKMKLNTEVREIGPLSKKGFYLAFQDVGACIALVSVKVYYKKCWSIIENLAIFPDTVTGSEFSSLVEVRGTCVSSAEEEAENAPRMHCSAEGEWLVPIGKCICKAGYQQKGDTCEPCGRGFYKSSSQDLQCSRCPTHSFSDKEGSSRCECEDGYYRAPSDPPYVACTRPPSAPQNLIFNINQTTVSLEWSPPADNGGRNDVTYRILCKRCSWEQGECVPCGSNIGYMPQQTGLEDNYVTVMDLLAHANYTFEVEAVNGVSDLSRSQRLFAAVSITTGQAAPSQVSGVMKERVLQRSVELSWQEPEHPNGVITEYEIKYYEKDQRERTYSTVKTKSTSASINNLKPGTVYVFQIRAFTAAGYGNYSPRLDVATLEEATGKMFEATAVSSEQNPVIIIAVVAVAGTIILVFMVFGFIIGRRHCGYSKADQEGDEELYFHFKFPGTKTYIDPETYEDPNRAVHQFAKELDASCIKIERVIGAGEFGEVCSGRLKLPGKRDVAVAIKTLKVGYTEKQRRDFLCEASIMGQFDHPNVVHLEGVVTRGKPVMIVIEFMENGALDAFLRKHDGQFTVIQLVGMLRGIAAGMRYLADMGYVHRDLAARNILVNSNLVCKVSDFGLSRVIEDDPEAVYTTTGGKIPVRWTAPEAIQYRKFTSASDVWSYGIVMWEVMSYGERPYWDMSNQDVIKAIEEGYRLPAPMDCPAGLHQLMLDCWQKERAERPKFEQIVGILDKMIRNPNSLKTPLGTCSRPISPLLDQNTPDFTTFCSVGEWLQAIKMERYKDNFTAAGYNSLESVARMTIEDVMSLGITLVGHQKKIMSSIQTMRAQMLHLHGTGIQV
smiles,measurement,setting,value
COc1cc2ncnc(Nc3cccc(Cl)c3)c2cc1OC,residual activity,[1],42%
same,residual activity,[2],103%
same,residual activity,[3],57%
same,residual activity,[4],77%
same,residual activity,[5],27%
same,residual activity,[6],73%
same,residual activity,[7],22%
same,residual activity,[8],85%
same,residual activity,[9],35%
same,residual activity,[10],84%
same,residual activity,[11],24%
same,residual activity,[12],121%
same,residual activity,[13],45%
same,residual activity,[14],5%
same,residual activity,[15],35%
same,residual activity,[16],4%
same,residual activity,[17],146%
